Rows were chosen to be rich in hits. Some 2.3% of all compounds tested hit in one or more screens of this group.
CHRM1 PAM – human CHRM1 positive allosteric modulation; CHO-K1 hM1, Fluo-8 calcium fluorescence, ACh EC20; 0% = ACh EC20, 100% = maximal ACh; activation, % at 3 µM; P11229; actives 0.088% (n = 360,000); in the data active = activation above about 19%, passing the limit was not always enough
Target sequence (P11229 whole entry, looked up): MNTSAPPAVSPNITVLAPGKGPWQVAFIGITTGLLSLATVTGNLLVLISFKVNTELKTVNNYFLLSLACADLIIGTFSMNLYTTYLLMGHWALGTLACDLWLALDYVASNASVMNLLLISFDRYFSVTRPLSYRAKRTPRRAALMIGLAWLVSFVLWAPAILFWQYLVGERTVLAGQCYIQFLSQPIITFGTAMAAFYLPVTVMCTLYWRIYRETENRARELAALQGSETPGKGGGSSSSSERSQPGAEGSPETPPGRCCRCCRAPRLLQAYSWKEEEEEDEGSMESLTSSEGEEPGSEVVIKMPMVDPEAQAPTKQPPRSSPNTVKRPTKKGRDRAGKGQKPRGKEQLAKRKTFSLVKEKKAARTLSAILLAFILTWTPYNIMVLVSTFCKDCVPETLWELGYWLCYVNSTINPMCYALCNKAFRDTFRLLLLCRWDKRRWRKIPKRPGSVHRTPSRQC
CHO-K1 Ca antag – M1 antagonist counterscreen hit in parental CHO-K1 cells. ATP-induced calcium, Fluo-8 fluorescence. inhibition, % at 3 µM. actives 0.6% (n = 360,000). AID 602250;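 active = inhibition above a per-plate cutoff, the plate's mean sample inhibition plus 3 SD, cut at about 24% in these data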
M1 ag – activates human CHRM1 receptor. P11229. CHO-K1 hM1, Fluo-8 calcium fluorescence, agonist mode; 0% DMSO, 100% acetylcholine EC100. activation, % at 3 µM. actives 0.33% (n = 360,000);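 active = activation above the run's mean compound activation plus 3 SD, cut at about 16% in these data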;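 also: peak over basal fluorescence ratio within a 140 s kinetic read after compound addition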
CHO-K1 Ca ag – nonselective activator or artifact in parental CHO-K1 cells | activation, % at 3 µM | AID 602248 | Fluo-8 calcium fluorescence; scaled to maximal ATP response, vehicle zero | actives 0.48% (n = 360,000); in the data active = activation above about 15%;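 also: untransfected CHO-K1 host cells lacking M1 receptor as counterscreen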
CHRM1 antagonist – antagonists of human M1 muscarinic receptor | actives 1.3% (n = 360,000) | AID 588852 | CHO-K1 hM1, Fluo-8 calcium fluorescence, ACh EC80 antagonist | P11229 | inhibition, % at 3 µM;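 active = percent inhibition above its own plate's cutoff, namely the mean of that plate's compound wells plus 3 SD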;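 also: peak over basal fluorescence ratio during 140 s after agonist addition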
M1 PAM parental – counter-screen for M1 PAMs: effect in parental CHO-K1 cells; ATP EC20, Fluo-8 calcium fluorescence; 0% at ATP EC20, 100% at ATP max; activation, % at 3 µM; actives 0.02% (n = 360,000); AID 602247;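 active = activation above the run cutoff, the mean activation of all test compounds plus 3 SD, cut at about 40% in these data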;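 also: peak over basal fluorescence ratio in a 140 s read after ATP addition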
Each line names hits and unclear results; the compound was inactive in the other large screens.

CC#CC(=O)N1CCC(CO)(CCc2ccccc2)CC1	none
Cc1ccc(NC(=O)C2CCN(S(=O)(=O)c3c(C)nn(C)c3C)CC2)c(Cl)c1	CHO-K1 Ca antag 37.2
Cc1cc(SCn2nnc3ccccc3c2=O)nc2ccccc12	none
CCOC(=O)c1ccc(NC(=O)C(=O)NCCc2ccc(OC)cc2)cc1	none
CCOc1ccccc1N(C(=O)Nc1cccc(Cl)c1)C1=NC(C)CS1 (stereo not drawn)	none
COc1ccc(CN(C)C[C@H]2OCCCC[C@@H](C)Oc3ccc(NS(C)(=O)=O)cc3C(=O)N([C@H](C)CO)C[C@@H]2C)cc1	none
CCOc1ccc(NC(=O)NCCCn2c(C)nc3cc(C)c(C)cc32)cc1	CHRM1 antagonist 46
COc1ccc(NC(=O)C(=O)NCC2CCCN2S(=O)(=O)c2cc(C)ccc2C)cc1 (stereo not drawn)	CHO-K1 Ca antag 52
O=C1/C(=C\c2cc([N+](=O)[O-])ccc2O)SC(=S)N1Cc1ccc(Cl)cc1	M1 ag 23.5, CHRM1 antagonist 36.4
CCCCn1c(N)c(N(CCOC)C(=O)c2cc(C)oc2C)c(=O)[nH]c1=O	CHO-K1 Ca antag 24
O=C(NCCN1CCCCC1)c1ccco1	none
CC(=O)N1CCc2c(sc(NC(=O)C3CCN(S(=O)(=O)c4cccs4)CC3)c2C(N)=O)C1	none
Nc1c2ccccc2nc2ccccc12	none
FC(F)Oc1ccc(NC(=S)NCc2ccccc2)cc1	CHO-K1 Ca antag 28
Cc1csc(NC(=O)c2nn(C)c(C)c2[N+](=O)[O-])n1	none
COc1ccc2oc(=O)c(C(=O)C[n+]3cccc(C)c3)cc2c1	CHRM1 antagonist 32
O=S(=O)(c1ccc2c(c1)OCCCO2)N1CCNCC1	none
CC(C)(C)NCC(O)(c1ccc(Cl)cc1)c1ccc(Cl)cc1	none
COc1ccc(NC(=O)CN(C)C(=O)C2(c3ccccc3)CCCC2)cc1	none
O=S(=O)(/N=S1/CC=CCN1S(=O)(=O)c1ccccc1)c1ccccc1 (stereo not drawn)	M1 ag 21
CCc1nc2c(OCC(=O)C(C)(C)C)cccn2c1N(C)C(=O)c1cccs1	none
Cc1cccc(S(=O)(=O)NCCNS(=O)(=O)c2cccc(C)c2)c1	none
O=C(Nc1cccc(Cl)c1)Nc1ccc(Br)cc1F	CHRM1 antagonist 33
CCCCNC(=S)NC(=O)c1ccc([N+](=O)[O-])cc1	none
CCN(CC)c1ccc(CN2CCCCCC2)cc1	none
CCCC(=O)Nc1cc(-c2nn(C)c(=O)c3ccccc23)ccc1OC	CHO-K1 Ca antag 24
O=C1CC(N(O)c2ccccc2)C(=O)N1c1cc(Cl)cc(Cl)c1 (stereo not drawn)	M1 ag 27
Cc1sc[n+](CC(=O)c2ccc(Br)cc2)c1C	none
CN1/C(=C\C(=O)c2ccco2)C(C)(C)c2ccccc21	CHO-K1 Ca antag 39, CHRM1 antagonist 31
Cc1[nH][nH]c(=O)c1C(c1c(C)[nH][nH]c1=O)c1cn(Cc2ccc(Cl)c(Cl)c2)c2ccccc12	M1 ag 20
Cc1ccccc1C(=O)NNC(=S)NC(=O)c1ccc(Cl)cc1Cl	M1 ag 85, CHO-K1 Ca ag 89
O=S(=O)(Nc1nc(-c2sccc2Cl)cs1)c1cc(Cl)ccc1Cl	CHO-K1 Ca antag 26
CCOC(=O)N1CCN(S(=O)(=O)N2CCCC(C(=O)NCc3ccc(C)cc3)C2)CC1 (stereo not drawn)	none
CC(C)CSC1=NSC2=NC(=O)/C(=C\c3ccccc3)C(=N)N12	none
CCOc1ccc(S(=O)(=O)NCc2ccncc2)cc1	none
CC(C)(C)C(=O)c1c(N)[nH]c(C(=O)c2ccccc2)c1-c1ccccc1Br	none (no result: CHRM1 PAM, M1 ag, CHRM1 antagonist)
O=C(NC1CCCCC1)c1cc(S(=O)(=O)N2CCCC2)ccc1Cl	none
COc1cccc(C(=O)OCC(=O)Nc2ccccc2N2CCOCC2)c1	none
Cc1cccn2cc(CNC(=O)C3CCCCC3)nc12	CHO-K1 Ca ag 19
COc1ccccc1C1C(C#N)=C(N)Oc2cc(C)n(Cc3ccccn3)c(=O)c21 (stereo not drawn)	none
O=C(NC1CCCCC1)C1CC(=O)N(c2cccc([N+](=O)[O-])c2)C1 (stereo not drawn)	none

Compound activity (PubChem)
